Compound activity (PubChem)
UHRF1 MBD2 ctr: blocks human UHRF1 binding to methylated DNA. Q96T88. UHRF1 binding to methylated oligo, TR-FRET. inhibition, % at 4.4 µM. 370,000 compounds, 0.75% hits. AID 687016; in the data active = inhibition above about 21%;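 also: UHRF1 SRA domain binding a hemimethylated CpG hairpin DNA probe; 0% = median of test compound wells and 100% = reference inhibitor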
LEDGF integ inh: blocks HIV-1 LEDGF/p75-dependent DNA integration | TR-FRET IN-LEDGF/p75 DNA integration, Eu/Cy5 | inhibition, % at 3.7 µM | 370,000 compounds, 0.64% hits | AID 743269;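 active = inhibition above the screen-wide mean plus 3 SD, cut at about 13% in these data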;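 also: signal is the Cy5 over europium emission ratio at 671 and 618 nm; 0% = plate median of compound wells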
MBD2 inh: blocks human MBD2 binding to methylated DNA. TR-FRET, MBD2 binding to methylated oligonucleotide. 370,000 compounds, 0.31% hits. Q9UBB5. inhibition, % at 4.4 µM. AID 686964; in the data active = inhibition above about 13%
Target sequence (Q9UBB5 whole entry, looked up): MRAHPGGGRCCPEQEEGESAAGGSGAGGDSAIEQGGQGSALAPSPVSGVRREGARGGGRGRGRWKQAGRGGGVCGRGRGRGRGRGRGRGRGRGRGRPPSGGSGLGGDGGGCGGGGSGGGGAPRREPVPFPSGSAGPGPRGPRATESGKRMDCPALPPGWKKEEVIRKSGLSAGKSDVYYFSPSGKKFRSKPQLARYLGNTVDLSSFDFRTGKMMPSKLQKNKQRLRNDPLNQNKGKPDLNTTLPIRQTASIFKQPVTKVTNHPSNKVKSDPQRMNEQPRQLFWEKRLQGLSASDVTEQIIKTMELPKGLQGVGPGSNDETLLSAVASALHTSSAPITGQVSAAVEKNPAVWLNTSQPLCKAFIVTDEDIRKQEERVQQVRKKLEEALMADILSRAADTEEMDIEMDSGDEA
PRMT1 inh: inhibitors of human PRMT1; recombinant PRMT1, activity-based probe fluorescence polarization; inhibition, % at 2.79 µM; 370,000 compounds, 1.3% hits; AID 652257;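 active = inhibition above about 21% made by adding two undisclosed values, limit read from the data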
PRMT1 confirm: confirmation of human PRMT1 inhibitors; shares compounds with PRMT1 inh; recombinant His-PRMT1, activity-based probe fluorescence polarization; inhibition, % at 2.79 µM; 3,300 compounds, 42% hits; AID 687036;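 active = mean inhibition across replicates above the hit cutoff derived for the earlier primary screen, cut at about 22% in these data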
Numbers without * were called inactive; / = not tested or not shown. Most compounds without a hit are left out; they make up all but 2.5% or so of the library.

SMILES	UHRF1 MBD2 ctr	LEDGF integ inh	MBD2 inh	PRMT1 inh	PRMT1 confirm
CCN(C(=O)COC(=O)c1[nH]c(=O)[nH]c(=O)c1N)c1ccccc1	-7	-3	-3	0	/
COc1ccc(-c2cc(=O)[nH]c(=O)[nH]2)cc1	1	3	-1	-2	/
O=C1C(Cl)=C(Nc2ccccc2O)C(=O)N1CCc1ccccc1	-5	-4	3	30*	54*
COc1ccc(Cl)cc1NC(=S)N(CCCN1CCOCC1)Cc1cn(C)c2ccccc12	1	-1	2	34*	37*
O=C(O)COCc1nc2ccccc2s1	-2	1	-2	53*	8
Cc1cc(Cl)ccc1OCC(=O)NCCC(=O)O	3	1	6	-2	/
N#CC1=C(N)Oc2cc(N)ccc2C1c1ccsc1 (configuration not stated)	-5	-3	-7	-4	/
CCC1CCCCN1CCCNC(=O)c1cn(C)c2ccc(S(=O)(=O)N3CCOCC3)cc2c1=O (configuration not stated)	2	-4	4	-1	/
COc1cccc(Nc2n[nH]c(=S)s2)c1	-4	-4	0	43*	36*
CCn1c2ccccc2c2cc(NC(=O)c3ccc(Br)o3)ccc21	-5	0	-6	31*	45*
CC(C)n1c(=S)[nH]c2c1c(=O)[nH]c(=O)n2C	0	-2	0	45*	47*
CCNC(=O)C1(C)CCCN(CC(=O)c2ccccc2OC)C1 (configuration not stated)	-2	2	-7	0	/
N#Cc1ccc2c(=O)n(-c3ccccc3)sc2c1	-3	2	-3	78*	95*
Oc1ccc2ccccc2c1C=Nn1c(-c2n[nH]c3c2CCC3)n[nH]c1=S	-4	1	-7	32*	6
COc1cccc(-c2cnc(C(O)c3ccc(Cl)c(Cl)c3)[nH]2)c1 (configuration not stated)	0	-4	3	2	/
CCN(C(=O)CSc1nnc(-c2ccc(OC)cc2)n1N)c1c(N)n(Cc2ccccc2)c(=O)[nH]c1=O	1	0	2	36*	28*
O=C(CCN1CCCCCC1)c1ccccc1	-1	0	-3	-2	/
COc1ccc(S(=O)(=O)c2c(N)n(Cc3ccco3)c3nc4ccccc4nc23)cc1	0	15*	2	28*	18
Cc1ccc(/C=c2\sc3n(c2=O)CN(c2cccc(Br)c2)CN=3)o1	-3	1	-2	34*	4
COc1ccc(C(c2nnnn2C(C)(C)C)N2CCN(C/C=C/c3ccccc3)CC2)cc1 (configuration not stated)	3	4	-2	35*	7
CC(C)n1c(=S)[nH]c2scc(-c3cccs3)c2c1=O	2	9	2	9	/
O=C(CCN1CCCC1Cc1ccccc1)c1ccc2c(c1)OCCO2 (configuration not stated)	-1	-1	-8	37*	40*
COc1ccc(COC(=O)N/N=C/c2cccs2)cc1	-4	4	2	-1	/
COc1ccccc1NS(=O)(=O)c1cc(NC(=S)NCCN2CCOCC2)ccc1N1CCOCC1	3	2	0	36*	57*
CCCOc1ccc(/C=N/Nc2ccccn2)cc1OC	2	-3	1	2	/
SMILES	UHRF1 MBD2 ctr	LEDGF integ inh	MBD2 inh	PRMT1 inh	PRMT1 confirm
O=C1[C@H](Cc2ccccc2)NCC=CC[C@@H](c2ccc(Cl)cc2)N1Cc1ccccc1	-4	-1	4	0	/
COc1ccc(N2C(=O)CC(NCCNc3ccc([N+](=O)[O-])cn3)C2=O)cc1 (configuration not stated)	-1	1	4	36*	8
Nc1ccc2nc(SCC(=O)c3ccccc3)sc2c1	-7	-1	-3	0	/
Cc1nc2ccc(S(=O)(=O)N3CCCCC3)cc2s1	-2	-2	3	0	/
CCN(CC)C(=O)C(c1ccccc1)S(=O)(=O)N1CCOCC1 (configuration not stated)	0	5	0	1	/
N#CC1=C2SCN(c3ccc(F)cc3)CN2C(=O)CC1c1cccc(F)c1 (configuration not stated)	-4	0	-3	27*	61*
Cc1ccc(S(=O)(=O)NN2C(=O)/C(=C/c3cccnc3)SC2=S)cc1	-9	0	-8	31*	13
NC(=O)CCC(NC(=O)c1ccc(Cl)cc1)C(=O)O (configuration not stated)	-2	-2	-6	52*	-7
CC(C)(C)OC(=O)NC(Cc1ccccc1)C(=O)NCCCC(=O)O (configuration not stated)	-3	-3	0	1	/
